{"source": "PubChem BioAssay (NCI)", "note": "Where “and” joins values, the source holds several entries; their conditions need not be identical. Equal entries are not always repeated. The panel holds about 83,000 compounds, 20% with a hit somewhere; the sample as a whole holds those more often.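 Results are percent growth after 48 hours of single-concentration exposure. 100 means growth as in untreated cells, lower positive values show inhibition; negative values down to -100 show cell death.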 Calls of active or inactive are those of the source. The calls were made as follows: active = growth percent below 10; inactive = the rest."}
{"system": "HL-60(TB) leukemia", "test": "NCI-60 one-dose screen, 48 h (100 = growth as untreated, 0 = no growth, -100 = all killed)", "conditions": "10 µM unless noted"}
{"smiles": "O=C1Nc2ccccc2/C1=C/c1cccn1CCCCn1c2ccccc2c(=O)c2ccccc21", "growth": "60.2% (inactive)"}
{"smiles": "Clc1ccc2c(c1)C(N1CCNCC1)=Nc1ccccc1O2", "growth": "50.7% (inactive)"}
{"smiles": "CCOC(=O)N/N=C/c1ccc(OC)c(OC)c1", "growth": "108% (inactive)"}
{"smiles": "C[C@H](CCC(=O)O)[C@H]1CC[C@H]2[C@@H]3CC[C@@H]4/C(=C\\c5ccco5)C(=O)/C(=C\\c5ccco5)C[C@]4(C)[C@H]3CC[C@]12C", "growth": "29.9% (inactive)"}
{"smiles": "Nc1ccc(O)c(C(=O)O)c1", "growth": "89.4% (inactive) and 104% (inactive) and 106% (inactive)"}
{"smiles": "Cc1cccc(NC(=O)N/C(N)=N/c2nc(C)c(C)s2)c1", "growth": "19.5% (inactive)"}
{"smiles": "O=C(O)C1(C(=O)O)CCC1.[NH2-].[NH2-].[Pt+2]", "growth": "103% (inactive) and 58.7% (inactive)"}
{"smiles": "COc1ccccc1S(=O)(=O)Nc1ccc2c(c1)CN(C)C(=O)N2", "growth": "21.9% (inactive)"}
{"smiles": "CCCCCCNC(=O)Oc1ccc(/C(=C(\\C)c2ccc(Cl)cc2)c2ccc(OCCN3CCCCC3)cc2)cc1", "growth": "-18.5% (active)"}
{"smiles": "O=CC(O)C(O)C(O)CO", "note": "(stereo not given)", "growth": "130% (inactive) and 91.5% (inactive)"}
{"smiles": "Cn1c(=O)c2[nH]c(CCCCC(=O)O)nc2n(C)c1=O", "growth": "60.6% (inactive)"}
{"smiles": "O=C(O)c1ccccc1C(=O)OC1CCCC2CCCC21", "note": "(stereo not given)", "growth": "104% (inactive)"}
{"smiles": "N#C/C(=C\\c1ccc2ccccc2c1)c1cc2ccccc2[nH]1", "growth": "10.5% (inactive)"}
{"smiles": "COc1ccc(CN2C(=O)/C(=C\\C(=O)c3ccc(OCCN4CCCCC4)cc3)c3ccccc32)cc1", "growth": "20% (inactive)"}
{"smiles": "CCNCCCn1c2c(c3ccc(F)cc3c1=O)C(=O)c1cc(OC)cnc1-2", "growth": "-25.5% (active)"}
{"smiles": "COC(=O)[C@H](Cc1ccccc1)NC(=O)[C@@H](OC)[C@@H]1Cc2cc3cc(OC4CC(OC5CC(O)C(O)C(C)O5)C(O)C(C)O4)c(C)c(O)c3c(O)c2C(=O)[C@H]1OC1CC(OC2CC(OC3CC(C)(O)C(O)C(C)O3)C(O)C(C)O2)C(O)C(C)O1", "note": "(stereo not given in full)", "growth": "-9.07% (active)"}
{"smiles": "CCCc1c(C)c2sc(=O)[nH]c2[nH]c1=O", "growth": "101% (inactive)"}
{"smiles": "O=[N+]([O-])c1ccc(N/N=C/c2c(O)ccc3ccccc23)nc1", "growth": "9.55% (active)"}
{"smiles": "NS(=O)(=O)c1ccc(CCN2C(=O)/C(=C\\c3ccccc3)C=C2c2ccc(Cl)cc2)cc1", "growth": "104% (inactive)"}
{"smiles": "N#Cc1cccc(-c2c(-c3ccc4ccccc4c3)oc3ccccc3c2=O)c1", "growth": "6.17% (active)"}
{"smiles": "CC(C)C(=O)Nc1ccc([N+](=O)[O-])c(C(F)(F)F)c1", "growth": "91.1% (inactive) and 98.3% (inactive)"}
{"smiles": "N#CSCC(=O)c1ccc(Cl)cc1", "growth": "73.4% (inactive)"}
{"smiles": "O=C(OCc1ncc(-c2ccc(C(F)(F)F)cc2)c(NC2CCCCCC2)n1)c1c(F)c(F)c(F)c(F)c1F", "growth": "27.5% (inactive)"}
{"smiles": "NC1=NC(c2ccccc2)N=C(Nc2ccccc2)N1", "note": "(stereo not given)", "growth": "95.7% (inactive) and 111% (inactive)"}
{"smiles": "CC[C@@]1(O)C(=O)OCc2c1cc1n(c2=O)Cc2c-1nc1ccccc1c2/C=N/OC(C)(C)C", "growth": "-29% (active)"}
{"smiles": "O=C(C[n+]1cccc2cc(Cl)ccc21)c1ccc2c(c1)CCCC2", "growth": "-28.3% (active)"}
{"smiles": "O=C1c2cc(Cl)ccc2S(=O)(=O)c2c(NCCCNCCO)nc3ccccc3c21", "growth": "-27% (active)"}
{"smiles": "COC(=O)[C@H](NC(=O)C1(C)CCC[C@]2(C)[C@H]3C[C@H]4C(C(C)C)=C[C@]3(CC[C@@H]12)[C@@H]1C(=O)CCC(=O)[C@@H]14)C(C)C", "note": "(stereo not given in full)", "growth": "103% (inactive)"}
{"smiles": "CSc1nc(N)c(N)c(N)n1", "growth": "77.8% (inactive)"}
{"smiles": "COc1cc(CSc2nc3ccc(Cl)cc3c(=O)n2Cc2ccccc2)cc(OC)c1OC", "growth": "14.7% (inactive)"}
{"smiles": "CC1(O)CC(c2nc(-c3ccc4ccc(-c5ccccc5)nc4c3)c3c(N)nccn23)C1", "note": "(stereo not given)", "growth": "17.5% (inactive)"}
{"smiles": "Brc1c2c(c(Br)c3ccccc13)CCCC2", "growth": "91.4% (inactive)"}
{"smiles": "CCCCCCCCC(C)OC(=O)c1nn(C(C)=O)c2ccccc12", "note": "(stereo not given)", "growth": "99.5% (inactive)"}
{"smiles": "CCN1Cc2c(/C=C/c3ccccc3)nc3ccc(OC)cc3c2N(c2cccc(Cl)c2)C1", "growth": "23.6% (inactive)"}
{"smiles": "O=C(NCc1cccc(C(F)(F)F)c1)[C@H](CCC(=O)N1CCN(C2CCCCC2)CC1)N1C(=O)[C@@H](N2C(=O)OC[C@@H]2c2ccccc2)[C@H]1/C(Cl)=C/c1ccccc1", "growth": "5.62% (active)"}
{"smiles": "Oc1c(Cl)cc(Cl)cc1Sc1cc(Cl)cc(Cl)c1O", "growth": "28% (inactive) and -16.5% (active) and 52.9% (inactive)"}
{"smiles": "CCSc1nnc2c3cc(Br)ccc3n(C)c2n1", "growth": "110% (inactive)"}
{"smiles": "COc1cc2cc(Oc3ccc(NC(=O)Nc4ccc(Cl)c(Cl)c4)cc3)c(C)nc2cc1OC", "growth": "9.64% (active)"}
{"smiles": "Cc1sc2nc3[nH]/c(=C\\c4ccc(Cl)cc4)c(=O)n3c(=O)c2c1C", "growth": "92.8% (inactive)"}
{"smiles": "CC(CN(C)C)CN1c2ccccc2Sc2ccccc21", "note": "(stereo not given)", "growth": "91.3% (inactive) and 105% (inactive) and 94.5% (inactive)"}
